# Data published in PubChem BioAssay (Tox21).
# Inconclusive results are not listed. Entries that show only a call come without a potency. Calls of active or inactive are those of the source. Unless noted, calls follow the shape of the dose curve; as a rule, active = well fitted curve in the direction sought with a large enough effect in the repeat runs; inconclusive = weak or mixed curves; inactive = no such curve, though single readings can be large; an effect the other way counts as inactive or inconclusive.
# Key:
# [1] = qHTS assay to identify small molecule antagonists of the estrogen related receptor (ERR) signaling pathway - cell viability counter screen (AID 1224818); also: series mostly up to about 46 µM
# In short: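 ERR cells, 2,000 per well, compound added after 6 h and incubated 17.5 h at 37 C. Viability read by CellTiter-Fluor fluorescence after a further 30 min at 37 C.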
# [2] = qHTS assay to identify small molecule antagonists of the estrogen related receptor (ERR) signaling pathway (AID 1224819; also: nearly all actives have a fitted effect of over 50% in size; also: potency is read from the fitted curve at half-maximal effect)
# In short: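 ERR reporter cell line (NTP) plated at 2,000 cells/well, settled 6 h at 37C/5% CO2, then exposed to LOPAC compounds for 18 h at 37C. One-Glo luciferase luminescence read after 30 min at room temperature.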
# [3] = qHTS assay to identify small molecule agonists of the estrogen related receptor (ERR) signaling pathway (AID 1224820); also: potency is read from the fitted curve at half-maximal effect
# In short: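 Cells: ERR line from NTP, 2,000/well. Pre-incubation 6 h, 37 C/5% CO2. Compound (DMSO) pin transfer, 18 h 37 C. One-Glo, 30 min RT, luminescence.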
# [4] = tested on: estrogen-related receptor alpha (ERRalpha) with PGC-1alpha coactivator, human; test: qHTS assay to identify small molecule antagonists of the estrogen related receptor signaling pathway with the pleiotropic PPARgamma coactivator (PGC) (AID 1224821; calls by dose curve; also: nearly all actives have a fitted effect of over 50% in size; also: potency is read from the fitted curve at half-maximal effect)
# In short: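 Luminescent read-out (One-Glo, 30 min at room temperature) following 18 h treatment of PGC/ERR cells at 37 C with compounds delivered in DMSO. Cells had settled 6 h at 37 C/5% CO2 before dosing.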
# [5] = qHTS assay to identify small molecule agonists of the estrogen related receptor signaling pathway with the pleiotropic PPARgamma coactivator (PGC) (AID 1224823)
# In short: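 Steps: plate PGC/ERR cells at 2,000 cells/well; incubate 6 h, 37 C/5% CO2; pin-transfer compounds (DMSO); incubate 18 h, 37 C; add One-Glo; 30 min RT; read luminescence.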
# [6] = qHTS assay to identify small molecule antagonists of the estrogen related receptor signaling pathway with the pleiotropic PPARgamma coactivator (PGC) cell viability counter screen (AID 1224822; also: series mostly up to about 46 µM)
# In short: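 PGC/ERR cells rested 6 h, then compound-treated 17.5 h at 37 C. CellTiter-Fluor added for 30 min at 37 C, viability measured by fluorescence intensity.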
Compound,Potency [1],Potency [2],Potency [3],Potency [4],Potency [5],Potency [6]
CNCCc1cnc(CCC(c2ccccc2)c2ccccc2)[nH]1,inactive,inactive,inactive,inactive,inactive,–
CSc1nc(N)c2ncn([C@@H]3O[C@H](COP(=O)(O)OP(=O)(O)OP(=O)(O)O)C(O)[C@H]3O)c2n1 (stereo not given in full),inactive,inactive,inactive,–,–,inactive
COc1ccc(CCN(C)CCc2ccc(OC)c(OC)c2)cc1OC,inactive,inactive,inactive,inactive,inactive,–
CC(C)(Sc1ccc(CCN(CCCCC2CCCCC2)C(=O)NC2CCCCC2)cc1)C(=O)O,inactive,inactive,inactive,inactive,inactive,–
Nc1ncnc2c1nc(Sc1ccc(Cl)cc1)n2[C@H]1OC2COP(=O)(O)O[C@@H]2C1O (stereo not given in full),inactive,inactive,inactive,–,–,inactive
COc1cccc(C(=O)NCCN2CCN(c3ccc(Cl)cc3)CC2)c1,inactive,17.4 µM (active),inactive,–,inactive,inactive
Cn1c(=O)c2c(nc(/C=C/c3cccc(Cl)c3)n2C)n(C)c1=O,inactive,inactive,inactive,inactive,inactive,–
O=C(O)C1=CC(=C(c2ccc(O)c(C(=O)O)c2)c2ccc(O)c(C(=O)O)c2)C=CC1=O,inactive,inactive,inactive,–,–,inactive
CCCCS(=N)(=O)CCC(N)C(=O)O (stereo not given),inactive,inactive,inactive,inactive,inactive,–
CCCN(CC1CC1)c1nc(C)nc(Nc2c(Cl)cc(Cl)cc2Cl)c1Cl,inactive,inactive,inactive,–,inactive,inactive
CN1CCc2ccccc2Cc2[nH]c3ccccc3c2CC1,inactive,inactive,inactive,inactive,inactive,–
CN(C)c1nc(N)c(C(=O)N=C(N)N)nc1Cl,inactive,inactive,inactive,–,inactive,inactive
Clc1nccc2c1ccc1ccccc12,inactive,inactive,inactive,–,inactive,inactive
O=c1[nH]ccc2c(O)cccc12,inactive,inactive,inactive,inactive,inactive,–
C#C[C@]1(O)CC[C@H]2[C@@H]3CCC4=Cc5oncc5CC4(C)[C@H]3CCC21C (stereo not given in full),inactive,16.8 µM (active),inactive,19.6 µM (active),inactive,–
COc1ccc(-c2ccc(N)[n+](CCCC(=O)O)n2)cc1,inactive,inactive,inactive,inactive,inactive,–
O=C1NC(=O)/C(=C/c2ccc3nccnc3c2)S1,inactive,inactive,inactive,–,inactive,inactive

Compound,Potency [1],Potency [2],Potency [3],Potency [4],Potency [5],Potency [6]
CC1CCN(CC[C@H]2CCCN2S(=O)(=O)c2cccc(O)c2)CC1,inactive,inactive,inactive,inactive,inactive,–
CCc1cncnc1N1CCN(Cc2nc3ccc(C(F)(F)F)cc3[nH]2)CC1,inactive,6.94 µM (active),inactive,–,inactive,inactive
Fc1cccc(/C=N/N=C/c2cccc(F)c2)c1,inactive,inactive,15.5 µM (active),–,–,inactive
Clc1ccc2c(N3CCN(CCCN4CCN(c5ccnc6cc(Cl)ccc56)CC4)CC3)ccnc2c1,inactive,inactive,inactive,–,inactive,inactive
Cc1cc(NC2CCCCC2)nc(-n2nc(C)cc2C)n1,inactive,10.2 µM (active),inactive,0.694 µM (active),inactive,–
Cn1ncc(S(=O)(=O)Cc2ccccc2)c(Br)c1=O,inactive,inactive,inactive,inactive,inactive,–
O=C(c1ccc(OCCCc2cnc[nH]2)cc1)C1CC1,inactive,inactive,inactive,–,inactive,inactive
COc1cc2c(CCNC(C)=O)c[nH]c2cc1Cl,inactive,inactive,inactive,inactive,inactive,–
O[Si](CCCN1CCCCC1)(c1ccc(F)cc1)C1CCCCC1 (stereo not given),inactive,inactive,inactive,inactive,inactive,–
NCCC1CCCC(CCN)N1 (stereo not given),inactive,inactive,inactive,inactive,inactive,–
CO[C@H]1O[C@@H]2O[C@]3(C)CC[C@@H]4[C@@H](C)CC[C@H]([C@H]1C)[C@]24OO3,inactive,0.531 µM (active),inactive,–,–,inactive
N[C@H](C(=O)O)[C@H](O)C(=O)O,inactive,inactive,inactive,inactive,inactive,–
CC(C)(NS(=O)(=O)c1ccc(Oc2ccc(F)cc2)cc1)C(=O)NO,inactive,2.46 µM (active),inactive,–,inactive,inactive
NC(N)=NC(N)=Nc1ccccc1,inactive,inactive,inactive,–,inactive,inactive
COc1cc(/C=C(\C#N)C(=O)Nc2nnc(C(F)(F)F)s2)ccc1OCc1ccc(C(F)(F)F)cc1C(F)(F)F,inactive,6.43 µM (active),inactive,3.48 µM (active),inactive,–
[Li+],inactive,inactive,inactive,inactive,inactive,–
CCCCCCCCCC(=O)NC(CN1CCOCC1)[C@H](O)c1ccccc1 (stereo not given in full),inactive,17.4 µM (active),inactive,–,inactive,inactive
